Test results: the supplement of paper PMC9262897, “Low-cost anti-mycobacterial drug discovery using engineered E. coli” (Nature Communications, 2022)
Counter-ions that a name gives are not always drawn. ± gives the standard deviation of the averaged measurements.

Key:
Test in all cases: growth (OD600 after 10 h); higher = more growth (less inhibition)
[1] = tested on: E. coli TESEC Alr+ wild-type control; conditions: compound 0.1 mM; raw OD600 reference: median of DMSO wells 0.241, cell-free background 0.041
Description: (§1)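 TESEC Mtb Alr E. coli, or the Alr+ wild-type control, in 384-well plates with Prestwick library compounds at 0.1 mM and 1% DMSO, across arabinose induction levels of 1E3 to 1E7 nM. Growth is read as OD600 after 10 h at 37 °C in triplicate biological replicates.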

[2] = tested on: E. coli TESEC Mtb Alr; conditions: compound 0.1 mM
Description: as §1

[3] = tested on: E. coli TESEC Mtb Asd; conditions: compound 0.1 mM
Description: (§2)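 TESEC E. coli strains in which the native enzyme is deleted and replaced by arabinose-inducible Mtb Asd, DapB, CysH or TrpD, each grown in its selective medium. Strains were screened against the Prestwick library at 0.1 mM and 1% DMSO in 384-well format at low and high arabinose induction. Growth is read as OD600 after 10 h in triplicate.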

[4] = tested on: E. coli TESEC Mtb DapB; conditions: compound 0.1 mM
Description: as §2

[5] = tested on: E. coli TESEC Alr+ wild-type control; conditions: compound 0.1 mM; raw OD600 reference: median of DMSO wells 0.49, cell-free background 0.052
Description: (§3)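 TESEC Mtb Alr E. coli (ΔaraC ΔtolC ΔentC Δalr ΔdadX, arabinose-inducible Mtb Alr) or the Alr+ wild-type control strain, grown in defined M9-fructose medium without D-alanine in 96-well plates with Prestwick library compounds at 0.1 mM and 1% DMSO. Low Alr induction is 0.1 µM arabinose and high induction is 10 mM arabinose.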

[6] = tested on: E. coli TESEC Mtb Alr; conditions: compound 0.1 mM; remark: listed apart in the source
Description: as §3

[7] = arabinose 1000 nM, raw OD600 reference: median of DMSO wells 0.294, cell-free background 0.041
[8] = arabinose 10000 nM, raw OD600 reference: median of DMSO wells 0.264, cell-free background 0.041
[9] = arabinose 100000 nM, raw OD600 reference: median of DMSO wells 0.201, cell-free background 0.041
[10] = arabinose 1000000 nM, raw OD600 reference: median of DMSO wells 0.193, cell-free background 0.041
[11] = arabinose 10000000 nM, raw OD600 reference: median of DMSO wells 0.146, cell-free background 0.041
[12] = arabinose induction (level): High, raw OD600 reference: median of DMSO wells 0.331, cell-free background 0.041
[13] = arabinose induction (level): Low, raw OD600 reference: median of DMSO wells 0.417, cell-free background 0.041
[14] = arabinose induction (level): High, raw OD600 reference: median of DMSO wells […], cell-free background 0.041
[15] = arabinose induction (level): Low, raw OD600 reference: median of DMSO wells 0.227, cell-free background 0.041
[16] = arabinose 100 nM, raw OD600 reference: median of DMSO wells 0.413, cell-free background 0.052
[17] = arabinose 10000000 nM, raw OD600 reference: median of DMSO wells […], cell-free background 0.052

SMILES | growth [1] | growth [2, 7] | growth [2, 8] | growth [2, 9] | growth [2, 10] | growth [2, 11] | growth [3, 12] | growth [3, 13] | growth [4, 14] | growth [4, 15] | growth [5] | growth [6, 16] | growth [6, 17]
CC(C)NC[C@H](O)COc1cccc2ccccc12 [(S)-propranolol hydrochloride] | 0.202 ± 0.0096 | 0.263 ± 0.011 | 0.295 ± 0.0058 | 0.18 ± 0.016 | 0.191 ± 0.014 | 0.149 ± 0.0089 | 0.279 ± 0.071 | 0.308 ± 0.043 | 0.173 ± 0.025 | 0.231 ± 0.051 | 0.497 ± 0.031 | 0.424 ± 0.0079 | 0.332 ± 0.016
C#C[C@]1(O)CC[C@H]2[C@@H]3CCC4=CC(=O)CC[C@@H]4[C@H]3CC[C@@]21C [Norethindrone] | 0.196 ± 0.042 | 0.221 ± 0.017 | 0.221 ± 0.012 | 0.179 ± 0.012 | 0.1044 ± 0.00092 | 0.134 ± 0.0033 | 0.286 ± 0.041 | 0.362 ± 0.058 | 0.183 ± 0.0096 | 0.21 ± 0.042 | 0.427 ± 0.016 | 0.397 ± 0.0089 | 0.233 ± 0.014
CN(CCCN1c2ccccc2CCc2ccccc21)CC(=O)c1ccc(Cl)cc1 [Lofepramine] | 0.133 ± 0.0019 | 0.199 ± 0.0064 | 0.127 ± 0.0072 | 0.194 ± 0.0099 | 0.0713 ± 0.0042 | 0.159 ± 0.0095 | 0.27 ± 0.062 | 0.196 ± 0.025 | 0.23 ± 0.064 | 0.227 ± 0.017 | 0.343 ± 0.013 | 0.4242 ± 0.0042 | 0.202 ± 0.017
CCC(=O)O[C@@H](O[P@](=O)(CCCCc1ccccc1)CC(=O)N1C[C@H](C2CCCCC2)C[C@H]1C(=O)O)C(C)C [Fosinopril] | 0.221 ± 0.007 | 0.33 ± 0.0063 | 0.25 ± 0.015 | 0.281 ± 0.018 | 0.0879 ± 0.0031 | 0.154 ± 0.0039 | 0.185 ± 0.013 | 0.351 ± 0.065 | 0.165 ± 0.0076 | 0.226 ± 0.017 | 0.508 ± 0.076 | 0.334 ± 0.044 | 0.0696 ± 0.00091
OCCN1CCN(CCCN2c3ccccc3Sc3ccc(C(F)(F)F)cc32)CC1 [Fluphenazine dihydrochloride] | 0.0421 ± 0.0038 | 0.041 ± 0.0026 | 0.0391 | 0.03987 ± 0.00021 | 0.03867 ± 0.00012 | 0.0405 ± 0.00052 | 0.0496 ± 0.00091 | 0.0515 ± 0.0021 | 0.0483 ± 0.00055 | 0.15 ± 0.1 | 0.04827 ± 0.00025 | 0.286 ± 0.21 | 0.0529 ± 0.00081
CCN(CC)C(=O)C1(c2ccccc2)CC1CN (configuration not stated) [Milnacipran hydrochloride] | 0.233 ± 0.011 | 0.298 ± 0.0046 | 0.271 ± 0.0097 | 0.202 ± 0.006 | 0.182 ± 0.02 | 0.151 ± 0.0028 | 0.239 ± 0.024 | 0.385 ± 0.033 | 0.203 ± 0.016 | 0.259 ± 0.026 | 0.547 ± 0.052 | 0.424 ± 0.014 | 0.322 ± 0.0073
OC(CCN1CCCC1)(c1ccccc1)C1CCCCC1 (configuration not stated) [Procyclidine hydrochloride] | 0.206 ± 0.018 | 0.297 ± 0.018 | 0.266 ± 0.0065 | 0.194 ± 0.011 | 0.163 ± 0.0092 | 0.148 ± 0.0059 | 0.314 ± 0.14 | 0.473 ± 0.055 | 0.177 ± 0.026 | 0.245 ± 0.033 | 0.573 ± 0.041 | 0.412 ± 0.009 | 0.317 ± 0.0092
C#CCN(C)Cc1ccccc1 [Pargyline hydrochloride] | 0.25 ± 0.0048 | 0.291 ± 0.0091 | 0.278 ± 0.0057 | 0.206 ± 0.02 | 0.19 ± 0.0033 | 0.142 ± 0.0058 | 0.34 ± 0.035 | 0.429 ± 0.047 | 0.177 ± 0.0081 | 0.194 ± 0.0055 | 0.516 ± 0.11 | 0.412 ± 0.0092 | 0.357 ± 0.007
CC(COc1ccccc1)N(CCCl)Cc1ccccc1 (configuration not stated) [Phenoxybenzamine hydrochloride] | 0.0435 ± 0.0034 | 0.149 ± 0.01 | 0.0397 ± 0.0001 | 0.121 ± 0.0026 | 0.03927 ± 0.00029 | 0.0621 ± 0.00078 | 0.199 ± 0.018 | 0.261 ± 0.053 | 0.175 ± 0.013 | 0.228 ± 0.011 | 0.673 ± 0.025 | 0.396 ± 0.0062 | 0.0624 ± 0.018
Clc1ccc(CO/N=C(\Cn2ccnc2)c2ccc(Cl)cc2Cl)c(Cl)c1 [Oxiconazole Nitrate] | 0.0527 ± 0.0022 | 0.0489 ± 0.0051 | 0.0625 ± 0.0013 | 0.0581 ± 0.003 | 0.0621 ± 0.0011 | 0.0621 ± 0.0089 | 0.0621 ± 0.001 | 0.0577 ± 0.0051 | 0.0621 ± 0.0016 | 0.0618 ± 0.0051 | 0.0828 ± 0.0028 | 0.095 ± 0.058 | 0.0891 ± 0.0035
CC(C)(C)NCC(O)c1cc(O)cc(O)c1 (configuration not stated) [Terbutaline hemisulfate] | 0.251 ± 0.0065 | 0.301 ± 0.0057 | 0.265 ± 0.0072 | 0.238 ± 0.047 | 0.1766 ± 0.0011 | 0.163 ± 0.0049 | 0.293 ± 0.03 | 0.385 ± 0.042 | 0.226 ± 0.004 | 0.221 ± 0.013 | 0.504 ± 0.051 | 0.402 ± 0.0092 | 0.354 ± 0.026
C[C@H]1C[C@@H]2[C@H]([C@@H](O)C[C@@]3(C)[C@H]2CC[C@]3(O)C(=O)CO)[C@@]2(C)C=CC(=O)C=C12 [Methylprednisolone, 6-alpha] | 0.202 ± 0.0042 | 0.254 ± 0.013 | 0.243 ± 0.0096 | 0.1512 ± 0.0011 | 0.116 ± 0.0032 | 0.134 ± 0.0027 | 0.259 ± 0.024 | 0.475 ± 0.018 | 0.175 ± 0.0055 | 0.213 ± 0.023 | 0.459 ± 0.028 | 0.431 ± 0.0047 | 0.295 ± 0.021
CCN1CCCC1CNC(=O)c1cc(S(=O)(=O)CC)c(N)cc1OC (configuration not stated) [Amisulpride] | 0.235 ± 0.0063 | 0.3 ± 0.011 | 0.253 ± 0.005 | 0.251 ± 0.025 | 0.169 ± 0.003 | 0.16 ± 0.0017 | 0.332 ± 0.093 | 0.377 ± 0.067 | 0.224 ± 0.02 | 0.239 ± 0.031 | 0.578 ± 0.046 | 0.408 ± 0.011 | 0.3237 ± 0.0029
CCCCCNC(=N)N/N=C/c1c[nH]c2ccc(OC)cc12 [Tegaserod maleate] | 0.0464 ± 0.0039 | 0.047 ± 0.0021 | 0.0443 ± 0.00086 | 0.0455 ± 0.0016 | 0.0451 ± 0.0011 | 0.0474 ± 0.0038 | 0.0504 ± 0.0014 | 0.0483 ± 0.0011 | 0.0474 ± 0.0015 | 0.0486 ± 0.0013 | 0.0476 ± 0.00066 | 0.0508 ± 0.00065 | 0.0554 ± 0.00072
